# Measurements reported in PubChem BioAssay (EPA / NIEHS).
# Values joined by “and” are separate entries in the source; they are usually repeats but may differ in a detail not shown here. Identical values can stand only once. Records with an inconclusive call do not appear. Active and inactive are the calls of the source. Rule for the calls, unless noted: active = hit-call score of the fitted dose curve at least 0.9, where 1 is the maximum; inconclusive = response in the unintended direction; inactive = score below 0.9.
# Legend:
# [1] = CCTE_Deisenroth_5AR_NBTE_donor: CCTE's 5alpha-reductase NanoBRET Target Engagement Assay […], Deisenroth Lab (AID 2284319; active = hit-call score of the fitted dose curve at least 0.9, where 1 is the maximum; inactive = score below 0.9); conditions: actives raise or lower the signal
# How it was run: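 In this secondary endpoint, donor luminescence from SRD5A2-NanoLuc in transfected HEK293T flags artifacts. Test chemical (10 nM - 29.9 uM) is present five hours, tracer the last two; mock-tracer wells run plate-matched; data fitted bidirectionally against DMSO.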
# [2] = CCTE_Deisenroth_5AR_NBTE_acceptor: CCTE's 5alpha-reductase NanoBRET Target Engagement Assay - Autofluorescence Screen, Deisenroth Lab (AID 2284321; active = hit-call score of the fitted dose curve at least 0.9, where 1 is the maximum; inactive = score below 0.9;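 note: compound fluorescence in the acceptor channel under 460 nm excitation flags autofluorescence artifacts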); conditions: actives raise or lower the signal
# How it was run: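 Acceptor fluorescence intensity was read as an artifact-detection endpoint. Test chemicals at an assumed nominal 100 uM were excited at 460 nm across three independent runs. Activity was fitted bidirectionally against DMSO.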
# [3] = tested on: SRD5A2 (gene 6716); assay: CCTE_Deisenroth_5AR_NBTE_ratio: CCTE's 5alpha-reductase NanoBRET Target Engagement Assay - Ratio, Deisenroth Lab (AID 2284322; active = hit-call score of the fitted dose curve at least 0.9, where 1 is the maximum; inactive = score below 0.9); conditions: actives raise or lower the signal
# How it was run: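 HEK293T cells transiently expressing an SRD5A2-NanoLuc fusion (20 h post-transfection) were exposed to test chemical (10 nM - 29.9 uM, 8 points) for 3 h, then testosterone tracer for a further 2 h. Acceptor/donor BRET ratio was fitted bidirectionally against DMSO baseline.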
# [4] = IUF_NPC4_neurite_length_120hr: Leibniz Research Institute for Environmental Medicine (IUF) 120-hour Neuronal Morphology Assay for Neurite Length (NPC4) (AID 2284302; active = hit-call score of the fitted dose curve at least 0.9, where 1 is the maximum; inactive = score below 0.9)
# How it was run: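 Neurite length, the mean in um across TUBB3-stained neurons, is derived by skeletonization of high-content images after 120 h differentiation. Compound exposure, 7 concentrations plus solvent control, ran from plating of hNPC spheres on poly-D-lysine/laminin, with medium half-replaced on day 3.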
# [5] = IUF_NPC5_oligodendrocyte_differentiation_120hr: Leibniz Research Institute for Environmental Medicine (IUF) 120-hour Oligodendrocyte Differentiation Assay (NPC5) (AID 2284304);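 note: primary human fetal neural progenitor spheres plated to migrate and differentiate; share of O4-positive cells among Hoechst nuclei found by CNN image analysis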
# How it was run: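 Oligodendrocyte differentiation was scored after 120 h as the O4-positive share of Hoechst-stained nuclei across the neurosphere migration area, using a trained convolutional neural network on high-content fluorescence images. Human fetal neural progenitor spheres were dosed from day 0, normalised to DMSO.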
# [6] = IUF_NPC4_neurite_area_120hr: Leibniz Research Institute for Environmental Medicine (IUF) 120-hour Neuronal Morphology Assay for Neurite Area (NPC4) (AID 2284305)
# How it was run: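 Neurite area (pixels, nuclei excluded) of TUBB3-positive neurons from hNPC spheres differentiating 5 days under continuous exposure at 37 C, 5% CO2. High-content imaging; loss of signal versus DMSO control across 7 concentrations.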
# [7] = IUF_NPC2-5_cytotoxicity_72hr: Cytotoxicity Assessment at 72 hours in the Leibniz Research Institute for Environmental Medicine (IUF) Neural Progenitor Cell Migration and Differentiation Assay for Cytotoxicity (NPC2-5) (AID 2284306);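 note: LDH release into supernatant measured by resorufin fluorescence marking membrane damage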
# How it was run: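 Membrane-integrity cytotoxicity at 72 h, read as LDH-driven resorufin fluorescence in supernatant. hNPC spheres from fetal cortex differentiate on coated plates in N2 medium, 37C, 5% CO2; seven serial compound concentrations plus solvent control (DMSO ≤0.1%).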
# [8] = IUF_NPC2-5_cytotoxicity_120hr: Cytotoxicity Assessment at 120 hours in the Leibniz Research Institute for Environmental Medicine (IUF) Neural Progenitor Cell Migration and Differentiation Assay (NPC2-5) (AID 2284307);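 for AC50: LDH released into supernatant as membrane damage marker via resorufin fluorescence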
# How it was run: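 Sphere plating starts differentiation and exposure together at day 0. Compound solution is half-replaced on day 3. At 120 h, medium supernatant is taken for an LDH membrane-integrity read based on resazurin reduction to resorufin fluorescence.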
# [9] = IUF_NPC2-5_cell_number_120hr: Cell Number Assessment at 120 hours in the Leibniz Research Institute for Environmental Medicine (IUF) Neural Progenitor Cell Migration and Differentiation Assay (NPC2-5) (AID 2284308; active = hit-call score of the fitted dose curve at least 0.9, where 1 is the maximum; inactive = score below 0.9;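 note: count of Hoechst-stained nuclei in migration zone around plated human neural progenitor spheres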)
# How it was run: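 hNPC spheres, one per well, PDL/laminin, N2 medium, 37C, 5% CO2. Dosing day 0 → half-medium change with fresh compound day 3 → fix 120 h. Readout: Hoechst+ nuclei count, migration area; 7 concentrations plus solvent control.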
# [10] = IUF_NPC2-5_viability_120hr: Viability Assessment at 120 hours in the Leibniz Research Institute for Environmental Medicine (IUF) Neural Progenitor Cell Migration and Differentiation Assay (NPC2-5) (AID 2284312; active = hit-call score of the fitted dose curve at least 0.9, where 1 is the maximum; inactive = score below 0.9)
# How it was run: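 Alamar blue resorufin fluorescence read after 5 days of differentiation, with compound present from day 0 and replenished at day 3. Primary hNPC spheres on laminin-coated plates, 37C; seven concentrations plus solvent control, fitted against DMSO.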
# [11] = CCTE_Mundy_HCI_iCellGluta_NOG_NeuriteLength: CCTE's Neurite Outgrowth Assay in iCellGluta cells for Neurite Length, Mundy Lab (AID 2284318)
# How it was run: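 Automated high-content imaging of betaIII-tubulin (Alexa Fluor-488) and Hoechst-stained cells gave neurite length, normalized to the DMSO baseline.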
# [12] = IUF_NPC1_cytotoxicity_72hr: Cytotoxicity Assessment at 72 hours in the Leibniz Research Institute for Environmental Medicine (IUF) Neural Progenitor Cell Proliferation Assay (NPC1) (AID 2284332);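 note: rising LDH signal means more cytotoxicity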
# How it was run: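 Cytotoxicity by LDH membrane-integrity assay on medium supernatants, fluorescence via resazurin reduction, after 3-day single exposure of primary hNPC spheres at 37C, pH 7.2-7.6 with growth factors. Fitted upward against baseline.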
# [13] = tested on: IYD (gene 389434); assay: CCTE_GLTED_hIYD: CCTE's human Iodotyrosine Deiodinase (xIYD) Inhibition Assay, Great Lakes Toxicology and Ecology Division (GLTED) Lab (AID 2284317);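 note: cell-free human IYD enzyme made in baculovirus insect cells; iodide freed from monoiodotyrosine measured by cerium arsenite color change at 420 nm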
# How it was run: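 In the IYD assay, iodide released from MIT by insect-cell-expressed human enzyme was quantified after 3 h via Sandell-Kolthoff rate at 420 nm, with plate-wise normalization to MNT and solvent controls.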
# [14] = VALA_TUBIPS_Agonist_TubuleLength: VALA Sciences human iPS-derived Endothelial Tubule Formation (TUBIPS) Agonism Assay (AID 2284311)
# How it was run: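 Agonist-mode readout is the gain in imaged tubule length versus DMSO baseline. It was measured by fluorescence high-content imaging 72 h after dosing human iPSC-derived endothelial cells.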
# [15] = VALA_TUBIPS_Antagonist_TubuleLength: VALA Sciences human iPS-derived Endothelial Tubule Formation (TUBIPS) Antagonist Assay (AID 2284313)
# How it was run: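 Tubule length was quantified by high-content imaging of CD31- and nuclear-stained cells, with 0.1% DMSO as neutral and 100 uM suramin as inhibition control. Compounds were applied for 3 days, in 10 ng/ml VEGF, to cultures pre-grown 3 days.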
# [16] = VALA_MIGHUV2_Bcatenin: VALA Sciences human Umbilical Vein Endothelial Cell Migration (MIGHUV) Assay, Nuclear Translocation of beta-Catenin after Recovery (AID 2284315)
# How it was run: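 Nuclear beta-catenin imaged by immunofluorescence with Hoechst counterstain in fixed HUVEC, 24 h after scratch wounding and chemical addition. Six-point concentration-response in triplicate; activity scored as signal increase over 0.1% DMSO vehicle.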
# [17] = VALA_MIGHUV2_WoundArea: VALA Sciences human Umbilical Vein Endothelial Cell Migration (MIGHUV) Assay, Area of Scratch Wound after Recovery (AID 2284316)
# How it was run: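 Wound-area endpoint read by fluorescence imaging of Hoechst-stained nuclei after a 24 h recovery period following scratch of HUVEC monolayers (9000 cells/well). Chemicals dosed within 30 min post-scratch, triplicate 6-point series, 0.1% DMSO vehicle; Cytochalasin D positive control.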
# [18] = read-out: CD69, CD69 (gene 969); assay: BSK_LPS_CD69: BioMAP Diversity Plus: LPS Assay for CD69 Biomarker Activity (AID 2284303; active = hit-call score of the fitted dose curve at least 0.9, where 1 is the maximum; inactive = score below 0.9); conditions: primary human HUVEC with PBMC
# How it was run: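 CD69 surface levels were read by ELISA after 24 h chemical treatment of an LPS-stimulated HUVEC plus PBMC co-culture; positive-direction fit against DMSO vehicle.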
structure (smiles),measurement,setting,value
O=c1[nH]c(=O)n(Cl)c(=O)n1Cl,outcome,[1],inactive
same,outcome,[2],inactive
same,outcome,[3],inactive
CS(=O)(=O)c1ccc(C(=O)C2C(=O)CCCC2=O)c(Cl)c1COCC(F)(F)F,outcome,[4],inactive
same,outcome,[5],inactive
same,outcome,[6],inactive
same,outcome,[7],inactive
same,outcome,[8],inactive
same,outcome,[9],inactive
same,outcome,[10],inactive
same,AC50,[11],25 µM (active)
same,outcome,[12],inactive
CCCCCCCCCCCCOS(=O)(=O)O,AC50,[13],62.8 µM (active) and 56.8 µM (active)
CCOCn1c(-c2ccc(Cl)cc2)c(C#N)c(Br)c1C(F)(F)F,AC50,[4],14.4 µM (active)
same,AC50,[5],5.56 µM (active)
same,AC50,[6],13.4 µM (active)
same,AC50,[7],50 µM (active)
same,AC50,[8],41.7 µM (active)
same,AC50,[9],84.8 µM (active)
same,outcome,[10],inactive
same,AC50,[11],14.1 µM (active)
same,AC50,[12],50.4 µM (active)
Nc1ncn[nH]1,outcome,[14],inactive
same,outcome,[15],inactive
same,outcome,[16],inactive
same,outcome,[17],inactive
CCCCOC(=O)COC(=O)c1ccccc1C(=O)OCCCC,outcome,[18],inactive
O=[N+]([O-])c1ccccc1O,outcome,[1],inactive
same,outcome,[2],inactive
same,AC50,[3],50 µM (active)
CNC(=O)CSP(=O)(OC)OC,outcome,[4],inactive
same,outcome,[6],inactive
same,outcome,[7],inactive
same,outcome,[8],inactive
same,outcome,[9],inactive
same,outcome,[10],inactive
same,outcome,[12],inactive
OC(Cc1ccccc1Cl)(Cn1[nH]cnc1=S)C1(Cl)CC1 (centres undefined),AC50,[4],36.1 µM (active)
same,AC50,[5],0.507 µM (active)
same,AC50,[6],40.3 µM (active)
same,outcome,[7],inactive
same,AC50,[8],126 µM (active)
same,outcome,[9],inactive
same,AC50,[10],35.8 µM (active)
same,outcome,[11],inactive
same,outcome,[12],inactive
CC(C)[C@@H](Nc1ccc(C(F)(F)F)cc1Cl)C(=O)OC(C#N)c1cccc(Oc2ccccc2)c1 (some centres undefined),outcome,[4],inactive
same,AC50,[5],3.8 µM (active)
same,outcome,[6],inactive
same,outcome,[7],inactive
same,outcome,[8],inactive
same,outcome,[9],inactive
same,outcome,[10],inactive
same,outcome,[11],inactive
